Compounds without any hit were thinned out: in the full panel of roughly 83,000, 20% have a hit.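 Percent growth is the endpoint: 0 to 100 indicates growth inhibition (40 means 60% inhibition), 0 means no net growth, and negative values indicate cell death.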 A number with no mark means an inactive call. The source made the active and inactive calls. The calls were made as follows: active = growth percent below 10; inactive = the rest.

Common to all, as to experiment: NCI-60 one-dose screen, 48 h (100 = growth as untreated, 0 = no growth, -100 = all killed)
Common to all, as to conditions: 10 µM unless noted

For assay [1], the system named is HCT-15 colon.
Assay [2] relates to HT29 colon.
Assay [3] deals with SNB-19 CNS.
Assay [4] concerns U251 CNS.
The test system of assay [5] is PC-3 prostate.
Assay [6] relates to SK-MEL-5 melanoma.
Assay [7] relates to UACC-62 melanoma.
Assay [8] concerns LOX IMVI melanoma.
In assay [9] the test system is SK-MEL-28 melanoma.
The subject of assay [10] is SK-MEL-2 melanoma.
Assay [11] deals with EKVX NSCLC.
For assay [12], the system named is SN12C renal.
Assay [13] concerns UO-31 renal.
In assay [14] the test system is TK-10 renal.
Assay [15] has as its system ACHN renal.
The subject of assay [16] is CAKI-1 renal.
Assay [17] has as its system A498 renal.
In assay [18] the test system is CCRF-CEM leukemia.
The test system of assay [19] is MOLT-4 leukemia.

Turning to `CC(C)(C)n1cc(-c2ccnc(NCCCNS(=O)(=O)c3ccc(Br)cc3)c2)c(-c2cccc(O)c2)n1`, the growth is -47.3% (active) in [1]; 1.23% (active) in [2]; 48.7% in assay [3]; 29.5% in assay [4]; 16.9% in [5]; 15.1% in assay [6]. Further, the growth in assay [7] is 42.9%; in assay [8], -75.6% (active); in assay [9], -32.1% (active); in [10], 19%; in [11], 50.1%; in [12], 42.9%. The growth is 39% in assay [13]; 90.1% in assay [14]; 33.1% in assay [15]; 36.7% in assay [16]; 35.1% in [17]; 25.5% in assay [18]. Besides, the growth in assay [19] was 6.97% (active).
Take `OC(c1cc2cc(Br)ccc2c2cc(Br)ccc12)C1CCCCN1` (configuration not stated): the growth in assay [1] is -71.6% (active); in assay [2] it was -82.5% (active); in assay [3] it was -70.9% (active); in [4], -94.5% (active); in assay [5] it was -88.5% (active); in assay [6] it was -1.27% (active). For the same compound, the growth is -79.4% (active) in [7]; -62% (active) in assay [8]; -93.2% (active) in assay [9]; -73.5% (active) in assay [10]; -70.7% (active) in [11]; -73.8% (active) in [12]. Also, the growth in [13] is -80.6% (active); in assay [14] it was -90.5% (active); in [15] it was -73.4% (active); in assay [16], -81% (active); in assay [17], 24%; in assay [18] it was -57.4% (active). In addition, the growth in assay [19] is -71.9% (active).
For the compound `NC(=S)N/N=C(/CCN1CCCC1)CC(C1=C(O)C2=CCCCC2OC1=O)c1ccccc1` (configuration not stated), the growth in [1] is 75.6%; in assay [2] it was 36.2%; in assay [3] it was 109%; in assay [4], 88%; in [5] it was 85.6%; in assay [6], 98.3%. The growth in [7] was 97.4%; in [8], 56%; in assay [9], 99.6%; in assay [10], 93.2%; in assay [11], 63.3%; in assay [12], 85.3%. The growth in assay [13] is 64.5%; in [14] it was 120%; in assay [15], 89.4%; in assay [16], 98.6%; in [17] it was 109%; in assay [18] it was 48.9%. Besides, in [19], the growth was 64.8%.
Regarding `CCCCCCCCCCCCNC(=O)[C@H]1CSC(c2ccsc2)N1` (some centres not stated), the growth was -71.4% (active) in assay [1]; -74% (active) in assay [2]; -80% (active) in assay [3]; -94.2% (active) in assay [4]; -88.9% (active) in [5]; 36.5% in assay [6]. The growth in [7] was -93.5% (active); in assay [8], -89.5% (active); in [9], -88% (active); in [10] it was -91% (active); in [11], -84% (active); in assay [12] it was -87% (active). Also, the growth in [13] is -99.6% (active); in assay [14] it was -91.6% (active); in assay [15], -68.7% (active); in assay [16], -13.7% (active); in assay [17] it was 106%; in [18], -43.2% (active). In [19], the growth was -67.5% (active).
As for `CN(C[C@H]1Cc2c(cccc2N2CCN(c3ncccn3)CC2)CN1)[C@H]1CCCc2cccnc21`, the growth in [1] was 31.6%; in [2], 21.2%; in assay [3], 41%; in assay [4], 24.1%; in assay [5], 34.2%; in assay [6], 26.9%. The growth in assay [7] was 53.7%; in assay [8], 36.4%; in assay [9], 65.2%; in assay [10] it was 68.8%; in assay [11], 37.7%; in assay [12], 39.9%. Moreover, the growth in assay [13] is 16.9%; in assay [14], 38%; in assay [15], 35.5%; in assay [16], 33.5%; in [17], 58.1%; in assay [18], 22.4%. In assay [19], the growth was 27.9%.
Turning to `COc1ccc(-c2nc(SCCC(C)C)nc(Nc3ccc(F)c(Cl)c3)c2C#N)cc1`, the growth is 84.9% in [1]; 75.9% in assay [2]; 77.9% in assay [3]; 33.7% in assay [4]; 80% in [5]; 94.1% in assay [6]. The growth in assay [7] was 97.5%; in assay [8] it was 76.4%; in [9], 105%; in [10], 120%; in assay [11], 55.7%; in assay [12], 56.7%. Besides, the growth in [13] is 56.6%; in [14] it was 62.6%; in assay [15] it was 47.8%; in assay [16], 75.5%; in assay [17], 76.8%; in [18], 71%. In addition, the growth in assay [19] was 86.1%.
As to `COc1cc(NC(N)=NCCC(C)(C)c2ccc(C(F)(F)F)cc2)ncc1C#N`, the growth in assay [1] was 14.6%; in assay [2], -37% (active); in assay [3], 48.4%; in assay [4], -37.4% (active); in [5] it was 25.4%; in assay [6] it was -80.2% (active). For the same compound, the growth was 10.4% in assay [7]; 18.3% in [8]; -55.6% (active) in assay [9]; 48.8% in [10]; 24.8% in assay [11]; 27.4% in assay [12]. Also, the growth in [13] was 4.93% (active); in [14], 13.8%; in assay [15] it was 45.1%; in assay [16], 40.8%; in assay [17] it was 48.1%; in assay [18], 24.6%. Besides, in [19], the growth was -10.7% (active).
As for `O=C(/C=C\c1cccc([N+](=O)[O-])c1)/C=C/c1cccc([N+](=O)[O-])c1`, the growth is 73.5% in assay [1]; 9.81% (active) in assay [2]; 94.5% in assay [3]; 22.6% in [4]; 82.1% in [5]; 100% in [6]. Besides, the growth is 78.1% in assay [7]; -89.7% (active) in [8]; 102% in [9]; -38.1% (active) in assay [10]; 107% in [11]; 98.1% in [12]. Further, the growth in assay [13] is 71.1%; in assay [14], 89.9%; in [15], 89.6%; in assay [16], 94.2%; in assay [17], 90.4%; in assay [18], 74.4%. In addition, the growth in [19] is 94.3%.

(Values after PubChem BioAssay (NCI).)
